# Data reported in PubChem BioAssay AID1159580 (chemical genetic matrix, 2015).
# In all, about 5,500 compounds went through this assay and about 2,000 (36%) were called active. About 18% were inconclusive and are not listed. Some of the results follow. A number with no mark means an inactive call. No stated cut-off is given here; in the data, active means normalized growth mostly below about 0.91 (no sharp cut-off); inconclusive means no clear call, values can overlap the other calls; inactive means mostly above about 0.92.
# Experiment: chemical genetic growth profiling, strain panel (AID 1159580);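 further: tested at 20 µM; growth read once vehicle control cultures reached saturation at 30 °C; 1 = growth at the plate median or of vehicle wells; lower values mean less growth of the strain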
# Settings: S. cerevisiae deletion strains, growth OD
# [1] = locus YAL013W, strain DEP1, active compounds read low
# [2] = locus YBR229C, strain ROT2, active compounds read low
# [3] = locus YDL101C, strain DUN1, active compounds read low
# [4] = locus YDR150W, strain NUM1, active compounds read low
# [5] = locus YEL061C, strain CIN8, active compounds read low
# [6] = locus YGR078C, strain PAC10, active compounds read low
# [7] = locus YHR030C, strain SLT2, active compounds read low
# [8] = locus YHR087W, strain rtc3, active compounds read low
# [9] = locus YJR043C, strain POL32, active compounds read low
# [10] = locus YJR075W, strain HOC1, active compounds read low
# [11] = locus YLR039C, strain RIC1, active compounds read low
# [12] = locus YLR058C, strain SHM2 (second series), active compounds read low
# [13] = locus YLR085C, strain ARP6, active compounds read low
# [14] = locus YLR262C, strain YPT6, active compounds read low
# [15] = locus YML094W, strain GIM5, active compounds read low
# [16] = locus YMR219W, strain ESC1, active compounds read low
# [17] = locus YMR263W, strain SAP30, active compounds read low
# [18] = locus YNL128W, strain TEP1, active compounds read low
# [19] = locus YNL153C, strain GIM3, active compounds read low
# [20] = locus YNL298W, strain CLA4 (second series), active compounds read low
# [21] = locus YNL322C, strain KRE1, active compounds read low
# [22] = locus YNR030W, strain Alg12, active compounds read low
# [23] = locus YOL006C, strain TOP1, active compounds read low
# [24] = locus YPL055C, strain LGE1, active compounds read low
# [25] = locus YPL241C, strain CIN2, active compounds read low
# [26] = locus YPR135W, strain CTF4, active compounds read low
# [27] = locus YMR307W, strain GAS1, active compounds read low
# [28] = locus YAL040C, strain CLN3, active compounds read low
# [29] = locus YCL061C, strain MRC1 (second series), active compounds read low
# [30] = locus YDR363W, strain ESC2, active compounds read low
# [31] = locus YER002W, strain NOP16, active compounds read low
# [32] = locus YNL175C, strain NOP13, active compounds read low
# [33] = locus YNL197C, strain WHI3, active compounds read low
# [34] = locus YNL224C, strain SQS1, active compounds read low
# [35] = locus YOR083W, strain WHI5 (second series), active compounds read low
smiles,measurement,setting,value
O=[N+]([O-])c1ccc(OCCCOc2ccc([N+](=O)[O-])cc2)cc1,normalized growth,[1],1
same,normalized growth,[2],0.978
same,normalized growth,[3],0.98
same,normalized growth,[4],0.988
same,normalized growth,[5],0.979
same,normalized growth,[6],0.991
same,normalized growth,"locus YGR229C, strain SMI1, active compounds read low",0.995
same,normalized growth,[7],0.91
same,normalized growth,[8],0.973
same,normalized growth,[9],1.01
same,normalized growth,[10],0.971
same,normalized growth,"locus YKL190W, strain CNB1, active compounds read low",1
same,normalized growth,[11],0.966
same,normalized growth,[12],0.975
same,normalized growth,[13],0.993
same,normalized growth,[14],0.969
same,normalized growth,[15],0.934
same,normalized growth,[16],0.983
same,normalized growth,[17],1.01
same,normalized growth,[18],0.996
same,normalized growth,[19],0.995
same,normalized growth,[20],0.961
same,normalized growth,[21],0.99
same,normalized growth,[22],0.979
same,normalized growth,[23],0.97
same,normalized growth,[24],1.02
same,normalized growth,[25],0.953
same,normalized growth,[26],0.932
O=[N+]([O-])c1ccc(Oc2cccc3cccnc23)cc1,normalized growth,[1],1.01
same,normalized growth,[2],1
same,normalized growth,[3],0.942
same,normalized growth,"locus YDL134C, strain PPH21, active compounds read low",0.993
same,normalized growth,[4],1
same,normalized growth,[5],0.98
same,normalized growth,[6],0.991
same,normalized growth,[7],0.736
same,normalized growth,[8],1
same,normalized growth,[9],0.98
same,normalized growth,[10],1.02
same,normalized growth,[11],0.805
same,normalized growth,[12],1
same,normalized growth,[13],0.959
same,normalized growth,[14],0.799 (active)
same,normalized growth,[15],0.991
same,normalized growth,[16],0.993
same,normalized growth,[17],1
same,normalized growth,[27],0.719
same,normalized growth,[19],0.848 (active)
same,normalized growth,[20],0.892
same,normalized growth,[21],1
same,normalized growth,[22],0.994
same,normalized growth,[23],0.872
same,normalized growth,[24],0.919
same,normalized growth,[25],0.854 (active)
same,normalized growth,[26],0.754
CNCC(O)c1ccc(O)cc1 (configuration not stated),normalized growth,[1],1.03
same,normalized growth,[28],1.02
same,normalized growth,[29],1
same,normalized growth,[30],1.01
same,normalized growth,[31],1.02
same,normalized growth,[6],1.02
same,normalized growth,[10],1.01
same,normalized growth,[17],1
same,normalized growth,[27],1.04
same,normalized growth,[18],1.03
same,normalized growth,[32],1.02
same,normalized growth,[33],1.01
same,normalized growth,[34],0.999
same,normalized growth,[35],1.02
same,normalized growth,[25],1
NNC(=O)c1ccc(O)cc1,normalized growth,[1],0.949
same,normalized growth,[28],0.963
same,normalized growth,[29],0.991
same,normalized growth,[4],1.01
same,normalized growth,[30],0.99
same,normalized growth,[31],0.985
same,normalized growth,[6],0.992
same,normalized growth,[10],0.988
same,normalized growth,[17],0.986
same,normalized growth,[19],0.989
same,normalized growth,[32],0.994
same,normalized growth,[33],0.991
same,normalized growth,[34],0.974
same,normalized growth,[21],0.97
same,normalized growth,[35],1.05
same,normalized growth,[24],0.977
same,normalized growth,[25],0.988
